# Bioassay records (PubChem BioAssay)
# MCF10A rerep: inducers of DNA re-replication in MCF 10A breast cells; MCF 10A DNA re-replication, Hoechst nuclear intensity, 48 h; Potency, µM (series often up to 46.1 µM), hits mostly activators; actives 2.9% (n = 350,000); also: nearly all actives have a fitted effect of over 50% in size
# KB-3-1 tox: KB-3-1 parental cell cytotoxicity; Potency, µM (titrated, usually from 46.1 µM), most hits filed as cytotoxic; KB-3-1 viability, CellTiter-Glo ATP luminescence, 72 h; actives 1.4% (n = 400,000); AID 1347075; also: nearly all actives have a fitted effect of over 60% in size
#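 72 h, 37 °C compound treatment of KB-3-1 parental cells; CellTiter-Glo added, 10 min, luminescence read. Data corrected against DMSO-only plates and normalized before curve fitting.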
# KB-V1 MDR tox: KB-V1 MDR subline cytotoxicity | KB-V1 MDR cells viability, CellTiter-Glo, 72 h | Potency, µM (highest dose often 46.1 µM), most hits filed as cytotoxic | actives 3.4% (n = 400,000); also: nearly all actives have a fitted effect of over 60% in size
#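 KB-V1, DMEM (no phenol red) + 10% FBS; cpd pin-transferred, titration series; 72 h, 37 degrees C; CellTiter-Glo, luminescence. Data normalized, curve-fit.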
# TSG101-PTAP inh: blocks PTAP/TSG101 interaction to inhibit HIV-1 budding; Q99816; Fluorescence polarization, FITC-PTAP peptide / Tsg101 binding; Potency, µM (titrated, usually from 115 µM), most hits filed as inhibitors; 340,000 tested, under 10 active; active = well fitted inhibition curve with a large enough effect in the main read-out, with a control signal flat, not every such curve was filed as active; inconclusive = small, poorly fitted or top-dose-only effect, or effect the other way, or a change in a side signal; inactive = no such curve, though single readings can be large or run the other way
# Target sequence (Q99816 whole entry, looked up): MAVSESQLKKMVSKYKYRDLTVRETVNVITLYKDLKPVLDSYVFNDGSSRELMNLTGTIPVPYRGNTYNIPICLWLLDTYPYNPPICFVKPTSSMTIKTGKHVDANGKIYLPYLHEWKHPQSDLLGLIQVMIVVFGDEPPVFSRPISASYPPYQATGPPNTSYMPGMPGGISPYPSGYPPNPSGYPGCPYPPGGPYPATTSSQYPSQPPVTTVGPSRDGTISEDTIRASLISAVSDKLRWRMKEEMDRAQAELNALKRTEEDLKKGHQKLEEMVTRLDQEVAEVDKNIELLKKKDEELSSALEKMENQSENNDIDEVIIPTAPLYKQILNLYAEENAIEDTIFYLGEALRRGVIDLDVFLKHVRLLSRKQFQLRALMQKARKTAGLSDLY
#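 Tsg101 binding domain (10 uM final) was mixed with compound and a FITC-labeled PTAP peptide (50 nM final) in HEPES pH 7.5 buffer with NaCl, Tween 20, EDTA and TCEP; fluorescence polarization was read after 20 min at r.t.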
# PINK1 modulator: changes PINK1 expression | Potency, µM (titrated, usually from 76.6 µM), actives largely listed as activators | PINK1 immunofluorescence, high-content cytometry, 24 h | actives 0.2% (n = 410,000); active = well fitted activation curve with a large enough effect; inconclusive = small, poorly fitted or top-dose-only effect; cell line not stated here; also: nearly all actives have a fitted effect of over 65% in size
#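 A stable cell line was treated with compounds at 5 concentrations for 24 hours, with CCCP as control. PINK1 levels and mitochondrial localization were measured by immunofluorescence with mitochondrial, cell and nuclear markers after fixation, read by laser-scanning cytometry.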
# SW480 rereplic: inducers of DNA re-replication in SW480 colon cancer cells. SW480 DNA re-replication, Hoechst DNA content imaging, 48 h. Potency, µM (series often up to 46.1 µM), usual class: activators. actives 1.8% (n = 340,000); also: nearly all actives have a fitted effect of over 55% in size
#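 DNA re-replication was detected as more nuclei of elevated Hoechst intensity after 48 hr exposure to compound (23 nL pinned per well of 250 cells).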
# A number is an active result; i = inactive; ? = inconclusive; nt = no result given. Rows were chosen to be rich in hits. Some 6.8% of all compounds tested hit in one or more screens of this group. Unless noted, calls follow the shape of the dose curve; as a rule, active = well fitted curve in the direction sought with a large enough effect; inconclusive = small, poorly fitted or top-dose-only effect, or another doubt; inactive = no such curve, though single readings can be large; an effect the other way counts as inactive or inconclusive.
SMILES,MCF10A rerep,KB-3-1 tox,KB-V1 MDR tox,TSG101-PTAP inh,PINK1 modulator,SW480 rereplic
CCOc1cc(C2CC(=O)Nc3c2c(C)nn3-c2nc(C)cc(C)n2)ccc1O (stereo unspecified),nt,i,i,nt,i,nt
COCCOC(=O)c1[nH]c2c(c1C)C(=O)C(C(=O)OC)C(C)C2 (stereo unspecified),i,i,i,i,i,i
O=C(CSc1ccc(Cl)cc1)Nc1cccc(-c2nc3ccccc3[nH]2)c1,18µM,i,i,i,?,i
CC(C)c1ccc(NC(=O)COC(=O)/C=C/c2cccc([N+](=O)[O-])c2)cc1,?,i,i,i,i,i
Cc1ccnc2nc(NC(=O)c3ccccc3Cl)nn12,nt,nt,nt,nt,i,nt
CCN(C(=O)c1cn(CC)c(=O)c2cc(OC)c(OC)cc12)c1ccc(C)c(C)c1,nt,i,i,nt,i,nt
O=C(CSc1ccccc1)N1CCN(c2ccccn2)CC1,i,i,i,i,i,?
Cc1ccc(C)c(S(=O)(=O)Nc2cc3c4c(c2)CC(=O)N4CCC3)c1,i,?,11.6µM,i,i,i
CN(C)c1ccc(CNC(=O)CCCN2C(=O)CCn3nc(-c4cn(C)c5ccccc45)cc32)cc1,nt,i,i,nt,i,nt
Cc1ccc(S(=O)(=O)N[C@@H](CC(C)C)C(=O)NCc2ccco2)cc1,i,i,14.6µM,i,i,i
COc1cc(OC)cc(C2=Cc3ccccc3C(CC(C)=O)N2c2ccc(-c3cncnc3)cc2)c1 (stereo unspecified),nt,23µM,?,nt,i,nt
CCOc1ccc(C(CCc2ccccc2)NC(=O)c2ccccc2F)cc1OCC (stereo unspecified),i,i,?,i,i,i
Cc1ccccc1CN1C(=O)c2ccccc2S(=O)c2ccc(C(=O)NCc3ccccc3)cc21 (stereo unspecified),nt,nt,nt,nt,i,nt
Nc1cccc2c1C(=O)N(CCOc1ccc(F)cc1)C2=O,16.4µM,?,i,i,i,18.4µM
CN1CCN(C(c2ccc(Cl)cc2)c2cc(Cl)c3cccnc3c2O)CC1 (stereo unspecified),?,?,?,i,i,i
CC/C(=C(/CC)c1ccc(OP(=O)(O)O)cc1)c1ccc(OP(=O)(O)O)cc1,i,nt,nt,nt,nt,i
CCCOc1ccccc1C1NC(=O)NC(C)=C1C(=O)OCc1ccccc1 (stereo unspecified),i,i,21µM,i,i,i
COc1ccc(CNc2nc3c(-c4ccccc4)nnn3c3ccccc23)cc1,nt,i,i,nt,i,nt
O=C(O)COc1ccccc1/C=N/NC(=O)/C(=C\c1ccc2c(c1)OCO2)NC(=O)c1ccccc1,18.4µM,i,i,?,i,i
Cc1ccc(-n2cc(-c3ccccc3)c3c(N4CCN(C)CC4)ncnc32)cc1,21µM,i,i,i,i,i
Cc1c(Cl)cccc1NC(=O)CSc1nc(=O)[nH]c2c1CCCC2,nt,nt,nt,nt,i,nt
O=Cc1cc2ccccc2nc1SCc1ccc(Cl)cc1,?,6.51µM,?,i,?,?
CC(=O)Nc1ccc(N2C(=O)CSC2c2c(F)cccc2Cl)cc1 (stereo unspecified),i,?,i,i,nt,i
CC(C)c1ccc(C(=O)N2CCCC(c3cc(C(=O)Nc4ccccc4Cl)no3)C2)cc1 (stereo unspecified),nt,18µM,?,nt,i,nt
COc1cc(OC)cc(C(=O)N[C@H](C(=O)OCc2cc(=O)oc3cc(C)ccc23)C(C)C)c1,i,i,3.66µM,i,i,i
SMILES,MCF10A rerep,KB-3-1 tox,KB-V1 MDR tox,TSG101-PTAP inh,PINK1 modulator,SW480 rereplic
Nc1ccc(N2CCN(c3ccc(Cl)c(Cl)c3)CC2)cc1,?,21µM,18µM,i,?,i
O=C(CCSc1ccc(Cl)cc1)N1CCN(S(=O)(=O)c2ccccc2)CC1,?,i,21µM,i,i,i
Cc1nc2cc(NC(=O)[C@@H]3C[C@@H](Sc4ccccn4)CN3Cc3ccccc3)ccc2s1,nt,nt,nt,nt,i,nt
CC1CN(c2nn3c(=O)c4ccccc4nc3c3ccccc23)CC(C)O1 (stereo unspecified),i,?,21µM,i,i,i
COc1cc(OC)cc(OC2(C)CCN(Cc3ccc(OC(C)C)cc3)C2)c1 (stereo unspecified),nt,i,i,nt,45µM,nt
COc1cc(-c2cnc3c(NC=O)cc(-c4cccc(C(F)(F)F)c4)cn23)cc(OC)c1OC,nt,?,23µM,nt,i,nt
COc1cc(=O)n2c(c1C(=O)N(C)Cc1nonc1C)CCN(CC1CC=CCC1)CC2 (stereo unspecified),nt,nt,nt,nt,i,nt
Clc1ccc(Nc2nc(N3CCOCC3)nc(N3CCOCC3)n2)cc1Cl,i,i,i,i,i,?
CCOC(=O)C1=C(C)N(c2ccccc2)C(=O)/C1=C\c1cccs1,i,i,18µM,i,i,i
CCOc1cccc(C2C(C(=O)c3ccc(C)o3)=C(O)C(=O)N2Cc2ccccc2)c1 (stereo unspecified),i,i,8.2µM,i,i,i
O=C1c2ccccc2NC(c2cccc(Cl)c2)N1N=C1CCCCCC1 (stereo unspecified),i,?,26µM,i,i,i
COc1ccc(NC(=O)c2cnc3sc(N4CCOCC4)nn3c2=O)c(OC)c1,nt,i,?,nt,i,nt
Cc1ccc(C)c(NC(=O)C2CCN(c3cc(C)nc4c(-c5ccc(Cl)cc5)c(C)nn34)CC2)c1,nt,i,i,nt,i,nt
CCc1nnc2c3ccccc3nc(N3CCN(c4cc(C)ccc4C)CC3)n12,nt,?,i,nt,i,nt
CCOc1cc(CNc2ccc(N3CCCC3)cc2)cc(Cl)c1OC,?,?,?,i,?,16µM
O=C(NCc1ccco1)/C(=C\c1ccco1)NC(=O)c1ccccc1Cl,i,i,i,i,i,12µM
CCN1CCN(C(=O)c2cnn(-c3ncc4c(n3)-c3ccccc3CCC4)c2COC)CC1,nt,nt,nt,nt,i,nt
O=C(Nc1ccc(S(=O)(=O)N2CCCC2)cc1)c1ccc(OCC2CCCO2)cc1 (stereo unspecified),i,21µM,?,i,i,i
C=C1c2cc(OC)ccc2NC(=O)N1CC,i,i,7.3µM,i,i,i
COc1ccc(-c2c(C#Cc3ccsc3)c3cc(-c4ccc5cc[nH]c5c4)ccc3n2C)cc1,2.31µM,i,?,i,i,?
